Assay outcomes deposited in PubChem by National Center for Advancing Translational Sciences (NCATS).
A selection: hits, their analogues and other compounds. The true share with any hit is near 0.35%.
GLS inhibitor: qHTS for Inhibitors of Glutaminase (GLS); Glutaminase kidney isoform, mitochondrial (Homo sapiens), O94925; GLS enzymatic activity, qHTS titration; Potency, µM (series often up to 45.5 µM), without a hit: top-dose activity change, negative = inhibition, actives largely listed as inhibitors; 0.21% of 410,000 active; AID 624170, 2012
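Read-out is an Amplex red fluorescence increase coupled through glutamate oxidase and HRP, measured before and after 30 min room-temperature incubation. hKGA is in 45 mM KH2PO4 (pH 8.2) with 0.02% Tween-20; glutamine added as 1mM solution.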
Chronic BCR inh: qHTS Assay to Find Inhibitors of Chronic Active B-Cell Receptor Signaling; ABC-DLBCL IkBa-CBG/CBR reporter, luminescence ratio, 4 h; AID 493014, 2011; Potency, µM (titrated, usually from 46.1 µM), for the others: at the top dose activity change, negative = inhibition, actives largely listed as inhibitors; 0.05% of 340,000 active; active = well fitted inhibition curve with a large enough effect in the signal ratio, with a control signal flat, not every such curve was filed as active; inconclusive = small, poorly fitted or top-dose-only effect, or effect the other way, or a change in a side signal; the % refers to the signal ratio;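 also: plate controls were basal doxycycline-induced cells for no effect and cells given 10 µM MG132 for full effect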
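TMD8 human ABC-DLBCL cells with doxycycline-inducible IκBα–green luciferase fusion and unfused red luciferase, in 0.5% FBS medium; compounds up to 46 uM, 4 h at 37C. Green/red luminescence ratio, filter-overlap corrected, fitted to concentration-response curves.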
MBNL1 CUG block: qHTS Assay for Inhibitors of MBNL1-poly(CUG) RNA binding; Muscleblind-like protein 1 (Homo sapiens), Q9NR56; TR-FRET MBNL1-His/biotin-(CUG)12 binding, 665/545 ratio; Potency, µM (series often up to 57.5 µM), inactives show at the top dose activity change, negative = inhibition, actives largely listed as inhibitors; 0.036% of 280,000 active; AID 2675, 2010; active = well fitted inhibition curve with a large enough effect in the signal ratio, with a control signal flat, not every such curve was filed as active; inconclusive = small, poorly fitted or top-dose-only effect, or effect the other way, or a change in a side signal; inactive = no such curve, though single readings can be large or run the other way; the % refers to the signal ratio
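TR-FRET readout: Ex 340 nm, 665/545 nm emission ratio, normalized to buffer-only (basal) and MBNL1-(CUG)12 controls. Complex of MBNL1-His with Biotin-(CUG)12, compounds 92 nM–58 uM, incubated 60 min at room temperature.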
B2AR arrestin: qHTS assay of beta-arrestin-biased ligands of beta2-adrenergic receptor | Potency, µM (doses to about 46.1 µM), for the others: at the highest dose activation, most hits filed as activators | Beta-2 adrenergic receptor (Homo sapiens), P07550 | 0.02% of 330,000 active | beta-arrestin recruitment to beta2AR, cell-based reporter;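 also: 0% = DMSO controls and full agonism = EC100 isoproterenol or metaproterenol; nearly all actives have a fitted effect of over 65% in size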
Target sequence (P07550 whole entry, looked up): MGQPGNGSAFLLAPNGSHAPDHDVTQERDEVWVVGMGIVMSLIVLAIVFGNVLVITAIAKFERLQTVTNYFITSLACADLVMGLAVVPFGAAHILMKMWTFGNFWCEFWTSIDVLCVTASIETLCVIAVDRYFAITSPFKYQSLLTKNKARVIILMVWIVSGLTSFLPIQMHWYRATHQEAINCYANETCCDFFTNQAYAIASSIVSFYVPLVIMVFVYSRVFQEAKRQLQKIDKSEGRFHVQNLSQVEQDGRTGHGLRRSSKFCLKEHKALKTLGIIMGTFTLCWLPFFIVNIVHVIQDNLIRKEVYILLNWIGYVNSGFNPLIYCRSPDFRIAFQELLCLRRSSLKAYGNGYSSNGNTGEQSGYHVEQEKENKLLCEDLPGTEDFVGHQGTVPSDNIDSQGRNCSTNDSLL
Anesthetic bind: qHTS Assay for Identification of Novel General Anesthetics; apoferritin/1-aminoanthracene competitive binding, fluorescence; Potency, µM (series often up to 77.5 µM), without a hit: at the top dose activity change, negative = displacement, usual class: inhibitors; 0.074% of 350,000 active; AID 485281, 2010; also: nearly all actives have a fitted effect of over 20% in size
Target sequence (P02791 2-175 limits assumed): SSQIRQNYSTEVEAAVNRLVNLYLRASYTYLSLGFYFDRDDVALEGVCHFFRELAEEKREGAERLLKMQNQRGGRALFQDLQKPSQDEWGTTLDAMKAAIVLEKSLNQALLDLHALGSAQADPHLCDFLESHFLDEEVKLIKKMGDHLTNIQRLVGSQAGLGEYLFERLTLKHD
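Concentration-response curves derived by four-parameter Hill fitting of normalized fluorescence, where compounds displaced 1-AMA from 10 uM horse apoferritin following a brief 10 min room-temperature incubation; propofol titration acted as positive control.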
* hit, by the source's call; ? = inconclusive; . = no result given; [ ] = another dose, or the depositor's remark. Unless noted, calls follow the shape of the dose curve; as a rule, active = well fitted curve in the direction sought with a large enough effect; inconclusive = small, poorly fitted or top-dose-only effect, or another doubt; inactive = no such curve, though single readings can be large; an effect the other way counts as inactive or inconclusive. Unless noted, % is scaled to controls: 0 for no effect and ±100 for the full control effect; potency is read from the fitted curve at half-maximal effect.

SMILES	GLS inhibitor	Chronic BCR inh	MBNL1 CUG block	B2AR arrestin	Anesthetic bind
COc1ccc(S(=O)(=O)NCCSC(C)(C)C)c(Cl)c1Cl	-12.3%	0.0%	-5.1%	0.1%	15.8µM*
C/C(CC(=O)Nc1ccc(Cl)cc1C(F)(F)F)=N\NC(N)=S	2.4%	11.2µM*	-7.1%	12.4%	-4.2%
Cc1ccc(Sc2oc(/C=N/n3cnnc3)cc2Br)cc1	8.91µM*	-17.0%	11.3%	-0.8%	-15.0%
C/C=C\C=C/C(=O)Nc1cccc(C2=NOC3(C2)C[C@@H](C(N)=O)N(C(=O)/C=C/CC)C3)c1 (stereo partly specified)	-22.9%	?	11.5%	0.5%	-17.1%
COc1ccccc1NC(=O)Nc1ccnn1C1CCN(C(=O)c2ccccn2)CC1	-1.0%	3.6%	1.6%	-0.1%	-1.9%
CN(C)c1cc2c3ccccc3n(C)c2cc1N	11.2µM*	.	.	.	.
O=C(COCc1cc(-c2ccco2)on1)Nc1cc(Cl)ccc1O	9.8%	.	.	.	-11.3%
CCc1cccc(NC(=O)CCCN2C(=O)NC(C)(C)C2=O)c1	-2.7%	?	.	0.0%	.
O=c1sc2ccccc2c(=O)n1Cc1ccccc1F	12.6µM*	-17.1%	-10.3%	0.0%	?
CCC(=O)NCC(=O)OCC(=O)c1ccccc1	25.1µM*	?	11.6%	-0.5%	3.1%
CCCNS(=O)(=O)c1ccc(OC)c(Cl)c1Cl	-3.6%	?	-3.1%	-0.6%	-10.8%
CO/N=C(/C(=O)N[C@H]1C(=O)N2C(C(=O)O)=C(COC(C)=O)CSC12)c1csc(N)n1 (stereo partly specified)	.	.	.	.	6.6%
CC(=O)c1sc(C(=O)O)c(-c2ccco2)c1-c1ccco1	20µM*	1.4%	?	-0.1%	-8.9%
Fc1ccc2c(c1)-c1c(cnc3cc(-c4ccc(Cl)cc4)nn13)CO2	5.2%	.	.	.	-6.6%
CCOc1ccc(C(=O)N(Cc2ccc(C(C)C)cc2)Cc2ccco2)cc1	0.3%	.	.	.	94.8%
CCc1ccccc1NC(=O)CSc1nc2n[nH]c(C)c2c(=N)n1-c1ccc(OC)cc1	11.2µM*	1.7%	0.2%	-0.6%	-17.7%
Cc1cccc(C)c1N(CCCc1cccnc1)C(=O)[C@@H](C)N	-1.0%	.	.	.	.
CC1(C)S[C@@H]2[C@H](NC(=O)[C@H](N)c3ccccc3)C(=O)N2[C@@H]1C(=O)OCOC(=O)[C@@H]1N2C(=O)C[C@@H]2S(O)(O)C1(C)C	4.4%	.	.	.	.
CCOC(=O)c1cnc2ccc(OC)cc2c1Nc1ccc(N2CCN(C)CC2)cc1	12.6µM*	-12.2%	?	0.0%	3.1%
O=C(Cc1ccccc1)N1CCc2ccccc21	-5.5%	-23.8%	-6.6%	-0.5%	8.91µM*
COc1ccccc1NC(=O)Cc1noc(CSc2cc(C)c3ccccc3n2)n1	0.5%	?	9.7%	-0.2%	14.3%
CCCCCC1CC(CC(=O)Nc2ccc([N+](=O)[O-])cc2)OC1=O (stereo unspecified)	-0.2%	?	10.2%	-0.2%	?
CCOc1ccc(C(=O)Nc2ccc(C(=O)OCc3cc(=O)n4c(C)csc4n3)cc2)cc1	0.5%	.	.	.	29.2%
Cc1ccc(NC(=O)Cn2nc(-c3ccccc3Cl)ccc2=O)c(Br)c1	-1.0%	-28.6%	36.1%	0.2%	10µM*
CCCCCCCCCCS(=O)(=O)N/N=C/c1ccc([N+](=O)[O-])cc1	-4.2%	8.8%	7.3%	-0.7%	20µM*
SMILES	GLS inhibitor	Chronic BCR inh	MBNL1 CUG block	B2AR arrestin	Anesthetic bind
CCN(C(=O)CSc1nc2ccccc2n1CC(=O)NCc1ccc(OC)cc1)c1ccccc1	-1.7%	.	.	.	38.0%
Clc1cccc(Cl)c1CNc1ccc(N2CCCC2)cc1	7.08µM*	?	8.7%	0.4%	-13.9%
CO[C@@H]1COC(=O)[C@H]2CCCN2C(=O)[C@@H](C)COC(=O)CCC[C@H]1C	.	.	.	.	4.7%[15.3 µM]
C/C=C\C=C/C(=O)Nc1cccc(C2=NOC3(C2)C[C@@H](C(N)=O)N(C(=O)/C=C/C=C\C)C3)c1 (stereo partly specified)	11.2µM*	-10.5%	16.8%	-0.3%	-2.5%
CC(NC(=O)Cn1c(=O)[nH]c2ccsc2c1=O)C12CC3CC(CC(C3)C1)C2 (stereo unspecified)	-0.7%	15.4%	45.6%	0.1%	14.1µM*
C[N+](C)(C)CCOP(=O)(O)OP(=O)([O-])OCC1OC(n2ccc(N)nc2=O)[C@H](O)[C@@H]1O (stereo partly specified)	-0.9%	.	.	.	.
O=C1/C(=C/c2ccc(O)c(O)c2)Oc2ccccc21	.	.	.	.	-6.1%
COc1ccc(NS(=O)(=O)c2ccc3ccccc3c2)c2ncccc12	9.3%	3.16µM*	0.5%	-0.8%	-7.7%
COc1ccc(CNCC(O)COc2ccc3[nH]c(=O)ccc3c2)cc1OC (stereo unspecified)	-5.7%	.	.	.	.
C/C=C(/C(=C/C)c1ccc(O)cc1)c1ccc(O)cc1	31.7%	-6.1%	-17.4%	1.46µM*	?
O=C(/C=C\c1ccccc1OC(=O)c1ccccc1F)c1cc2ccccc2o1	3.5%	13µM*	24.3%	-0.5%	?
CSc1nc(N(CCO)CCO)c2sc3nc(-c4ccco4)c4c(c3c2n1)CCC4	7.08µM*	6.5%	22.1%	-0.3%	65.4%
COc1ccc(N2CCCC2)c(NC(=O)c2ccc([N+](=O)[O-])o2)c1	12.6µM*	0.6%	?	-0.1%	-10.5%
Nc1ccccc1Nc1ccccc1	1.2%	3.7%	21.2%	-0.3%	-23.5%
